System: Bacteroides clarus
Experiment: growth AUC relative to DMSO control (median of replicates) (fraction); higher = more growth (less inhibition), active = hit call of the paper
Details: 20 µM; 24 h;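 active = AUC reduced over 20% with Padj below 0.05 in at least 2 of 3 replicates; inactive = otherwise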
Outline: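 Area under the growth curve was normalised to the plate median of solvent-only wells, except on the industrial chemical plate, where row and column medians were used. Curves came from gut bacterial monocultures grown anaerobically at 37 °C in mGAM with 20 µM compound (1% DMSO), starting at OD600 0.05 and read at OD600 every hour for 24 h. The minimum OD of each curve was set to 0, and values are medians of three biological replicates grown on separate days.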

| SMILES | growth AUC |
| --- | --- |
| BrCCBr | 1.01 (inactive) |
| O=C(O)c1ccc(Cl)nc1 | 1.02 (inactive) |
| N#CCNC(=O)c1cnccc1C(F)(F)F | 0.959 (inactive) |
| O=C1c2ccccc2C(=O)N1SC(Cl)(Cl)Cl | 0.977 (inactive) |
| CCC(CC)Nc1c([N+](=O)[O-])cc(C)c(C)c1[N+](=O)[O-] | 0.942 (inactive) |
| COc1ccc(/C(=C/C(=O)N2CCOCC2)c2ccc(Cl)cc2)cc1OC | 1 (inactive) |
| CON(C)C(=O)Nc1ccc(Br)c(Cl)c1 | 0.978 (inactive) |
| COP(=S)(NC(C)C)Oc1ccc(C)cc1[N+](=O)[O-] (stereo not drawn) | 0.977 (inactive) |
| CCCCc1c(C)nc(N(C)C)[nH]c1=O | 0.966 (inactive) |
| CCCSP(=S)(OCC)Oc1ccc(Cl)cc1Cl (stereo not drawn) | 1.05 (inactive) |
| O=S1(=O)OCC2C(CO1)C1(Cl)C(Cl)=C(Cl)C2(Cl)C1(Cl)Cl (stereo not drawn) | 0.945 (inactive) |
| Oc1ccc(-c2ccccc2)cc1 | 0.948 (inactive) |
| CC(C)(C)c1ccc(CSc2cnn(C(C)(C)C)c(=O)c2Cl)cc1 | 0.959 (inactive) |
| CCOc1ccc(C(C)(C)COCc2cccc(Oc3ccccc3)c2)cc1 | 1.03 (inactive) |
| CNC(=O)Oc1cccc2c1OC(C)(C)C2=O | 1.03 (inactive) |
| CCOC(=O)N(C)C(=O)CSP(=S)(OCC)OCC | 0.999 (inactive) |
| Nc1c(Cl)cc([N+](=O)[O-])cc1Cl | 0.973 (inactive) |
| O=C1C(Cl)=C(Cl)C(=O)C(Cl)=C1Cl | 1.01 (inactive) |

Reference: the supplement of paper PMC12669032
